According to PubChem BioAssay (NCATS):
Inconclusive results are not listed. Where a call stands in place of a potency, no number is given. Active and inactive are the calls of the source. The call rests on the fitted dose curve; in most records, active means well fitted curve in the direction sought with a large enough effect; inconclusive means small, poorly fitted or top-dose-only effect, or another doubt; inactive means no such curve, though single readings can be large; an effect the other way counts as inactive or inconclusive.

Experiments:
[1] = target: Single-stranded DNA cytosine deaminase (Homo sapiens) (UniProt Q9GZX7); assay: Validation qHTS assay for inhibitors of Activation Induced Cytidine Deaminase (AID): AID signal (AID 1347429)
Outline: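 AID+UDG coupled FRET deamination; cpds up to 114 uM final; DJC20/DJC23 substrate, 4 hr RT; NaOH stop, 30 min RT; read Ex 540/Em 590.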

[2] = Primary qHTS for inhibitors of La Crosse Virus (LACV) - induced cell death in SH-SY5Y cells (AID 1508616);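 further: top concentration of the series differs between compounds; higher means more rescue of cells from virus-induced death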
Outline: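 Cytopathicity rescue screen: compounds pinned onto SH-SY5Y cells, which are then infected with LACV (MOI 0.01) and held 6 days at 37C. Percent activity is scaled between infected DMSO control and uninfected DMSO control.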

[3] = target: Calcium and integrin-binding protein 1 (Homo sapiens) (UniProt Q99828); assay: Validation qHTS for Identification of Calcium Integrin Binding protein 1 (CIB1) Competitor (AID 1508618)
Outline: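 Displacement of FITC-alphaIIb peptide (100 nM) from CIB1-GST (1 uM) is monitored by polarization in quantitative HTS format; buffer carries 5 mM CaCl2 and 125 mM NaCl at pH 7.4, incubations are at room temperature.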

[4] = Primary qHTS for small molecule stabilizers of the endoplasmic reticulum resident proteome: Secreted ER Calcium Modulated Protein (SERCaMP) assay (AID 1508630)
Outline: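 The SH-SY5Y reporter protocol was run at 3 concentrations up to 38.3 uM (primary) or 11 concentrations (follow-up): 16 h compound, 100 nM thapsigargin for 4 h, then extracellular luciferase luminescence.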

Papain (Carica papaya) = Papain (Carica papaya) (UniProt P00784); assay: Primary qHTS assay for inhibitors of the protease papain (AID 1645873);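 further: papain turnover of Z-FR-AMC read as the AMC fluorescence gain over 10 min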; further: potency means the concentration at half of the fitted maximal effect
Chain of Papain (Carica papaya) (P00784 whole entry, looked up): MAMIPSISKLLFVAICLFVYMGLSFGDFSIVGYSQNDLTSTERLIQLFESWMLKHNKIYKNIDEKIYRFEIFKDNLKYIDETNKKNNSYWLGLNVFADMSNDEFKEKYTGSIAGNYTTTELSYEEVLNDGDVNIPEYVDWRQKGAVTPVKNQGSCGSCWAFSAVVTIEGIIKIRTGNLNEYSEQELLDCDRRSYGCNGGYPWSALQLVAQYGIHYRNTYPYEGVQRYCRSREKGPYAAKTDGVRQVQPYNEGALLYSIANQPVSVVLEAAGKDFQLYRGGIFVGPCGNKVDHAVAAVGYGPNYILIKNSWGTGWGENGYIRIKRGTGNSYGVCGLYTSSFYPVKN

Chain of Calcium and integrin-binding protein 1 (Homo sapiens) (Q99828 whole entry, looked up): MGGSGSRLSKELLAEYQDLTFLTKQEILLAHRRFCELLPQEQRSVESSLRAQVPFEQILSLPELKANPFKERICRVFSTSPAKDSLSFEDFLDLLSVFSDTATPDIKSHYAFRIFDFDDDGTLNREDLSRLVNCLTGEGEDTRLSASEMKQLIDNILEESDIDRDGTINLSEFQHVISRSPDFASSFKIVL
Chain of Single-stranded DNA cytosine deaminase (Homo sapiens) (Q9GZX7 whole entry, looked up): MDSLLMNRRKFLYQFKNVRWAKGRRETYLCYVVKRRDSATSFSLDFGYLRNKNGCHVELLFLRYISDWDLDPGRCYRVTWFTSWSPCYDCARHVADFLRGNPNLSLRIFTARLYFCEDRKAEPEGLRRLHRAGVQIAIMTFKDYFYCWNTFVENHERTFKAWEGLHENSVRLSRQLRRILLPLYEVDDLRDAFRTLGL

COc1ccc2c(c1)CCC1C2CC[C@@]2(C)C1CC[C@@H]2NCCCCCCN1C(=O)C=CC1=O (some centres not stated)
Potency [1]: inactive | Potency [2]: inactive | Potency [3]: inactive | Potency [4]: inactive | Potency (Papain (Carica papaya)): inactive

CC(C)NC[C@H](O)COc1ccc(CC(N)=O)cc1
Potency [1]: inactive | Potency [2]: inactive | Potency [3]: inactive | Potency [4]: inactive | Potency (Papain (Carica papaya)): inactive

NC1CONC1=O (configuration not stated)
Potency [1]: inactive | Potency [2]: inactive | Potency [3]: inactive | Potency [4]: inactive | Potency (Papain (Carica papaya)): inactive

COc1ccccc1N1CCN(CCCCN2C(=O)c3ccccc3C2=O)CC1
Potency [1]: inactive | Potency [2]: inactive | Potency [3]: inactive | Potency [4]: inactive | Potency (Papain (Carica papaya)): inactive

O=C(O)c1cccnc1C(=O)O
Potency [1]: inactive | Potency [2]: inactive | Potency [3]: inactive | Potency [4]: inactive | Potency (Papain (Carica papaya)): inactive

CNCCc1cnc(CCC(c2ccccc2)c2ccccc2)[nH]1
Potency [1]: inactive | Potency [2]: inactive | Potency [3]: inactive | Potency [4]: inactive | Potency (Papain (Carica papaya)): inactive

NCC(O)(CS(=O)(=O)O)c1ccc(Cl)cc1 (configuration not stated)
Potency [1]: inactive | Potency [2]: inactive | Potency [3]: inactive | Potency [4]: inactive | Potency (Papain (Carica papaya)): inactive

O=c1ccn([C@@H]2O[C@H](COP(=O)(O)OP(=O)(O)O)[C@@H](O)[C@H]2O)c(=O)[nH]1
Potency [1]: inactive | Potency [2]: inactive | Potency [3]: inactive | Potency [4]: inactive | Potency (Papain (Carica papaya)): inactive

CCCN(CCc1ccccc1)C1CCc2c(O)cccc2C1 (configuration not stated)
Potency [1]: inactive | Potency [2]: inactive | Potency [3]: inactive | Potency [4]: inactive | Potency (Papain (Carica papaya)): inactive

CCCCOc1cc(CC2CNC(=O)N2)ccc1OC (configuration not stated)
Potency [1]: inactive | Potency [2]: inactive | Potency [3]: inactive | Potency [4]: inactive | Potency (Papain (Carica papaya)): inactive

CC[N+](CC)(CC)CC(=O)Nc1c(C)cccc1C
Potency [1]: inactive | Potency [2]: inactive | Potency [3]: inactive | Potency [4]: inactive | Potency (Papain (Carica papaya)): inactive

CCCCCCCCCCC(C)(C)C(=O)Nc1c(OC)cc(OC)cc1OC
Potency [1]: inactive | Potency [2]: inactive | Potency [3]: inactive | Potency [4]: inactive | Potency (Papain (Carica papaya)): inactive

NC[C@@H]1O[C@H](c2ccccc2)Cc2c1ccc(O)c2O
Potency [1]: inactive | Potency [2]: inactive | Potency [3]: inactive | Potency [4]: inactive | Potency (Papain (Carica papaya)): inactive

O=C(O)C1=CCCNC1
Potency [1]: inactive | Potency [2]: inactive | Potency [3]: inactive | Potency [4]: inactive | Potency (Papain (Carica papaya)): inactive

COc1cc(CNC(=O)CCCCCCC(C)C)ccc1O
Potency [1]: inactive | Potency [2]: inactive | Potency [3]: inactive | Potency [4]: inactive | Potency (Papain (Carica papaya)): inactive

CC(C)C[C@H](NC(=O)C1OC1C(=O)O)C(=O)NCCCCN=C(N)N (some centres not stated)
Potency [1]: inactive | Potency [2]: inactive | Potency [3]: inactive | Potency [4]: inactive | Potency (Papain (Carica papaya)): inactive

NC(=O)c1ccccc1
Potency [1]: inactive | Potency [2]: inactive | Potency [3]: inactive | Potency [4]: inactive | Potency (Papain (Carica papaya)): inactive

NCCS(=O)O
Potency [1]: inactive | Potency [2]: inactive | Potency [3]: inactive | Potency [4]: inactive | Potency (Papain (Carica papaya)): inactive

CSC(=N)N
Potency [1]: inactive | Potency [2]: inactive | Potency [3]: inactive | Potency [4]: inactive | Potency (Papain (Carica papaya)): inactive

CN(CC[C@@H](Oc1ccc(C(F)(F)F)cc1)c1ccccc1)CC(=O)O
Potency [1]: inactive | Potency [2]: inactive | Potency [3]: inactive | Potency [4]: inactive | Potency (Papain (Carica papaya)): inactive

CCCn1c(=O)c2[nH]c(-c3ccc(S(=O)(=O)O)cc3)nc2n(CCC)c1=O
Potency [1]: inactive | Potency [2]: inactive | Potency [3]: inactive | Potency [4]: inactive | Potency (Papain (Carica papaya)): 25.1 µM (active)

N[C@@H](CCCC(=O)O)C(=O)O
Potency [1]: inactive | Potency [2]: inactive | Potency [3]: inactive | Potency [4]: inactive | Potency (Papain (Carica papaya)): inactive

NCCCCN=C(N)N
Potency [1]: inactive | Potency [2]: inactive | Potency [3]: inactive | Potency [4]: inactive | Potency (Papain (Carica papaya)): inactive

O=C(O)C1=CCNCC1
Potency [1]: inactive | Potency [2]: inactive | Potency [3]: inactive | Potency [4]: inactive | Potency (Papain (Carica papaya)): inactive

C=CCN1CCc2c(cc(O)c(O)c2Br)[C@@H](c2ccccc2)C1
Potency [1]: inactive | Potency [2]: inactive | Potency [3]: inactive | Potency [4]: inactive | Potency (Papain (Carica papaya)): inactive

CSc1nc(N)c2ncn([C@@H]3O[C@H](COP(=O)(O)OP(=O)(O)O)C(O)[C@H]3O)c2n1 (some centres not stated)
Potency [1]: inactive | Potency [2]: inactive | Potency [3]: inactive | Potency [4]: inactive | Potency (Papain (Carica papaya)): inactive

N[C@H](C(=O)O)c1cc(O)cc(O)c1
Potency [1]: inactive | Potency [2]: inactive | Potency [3]: inactive | Potency [4]: inactive | Potency (Papain (Carica papaya)): inactive

NC(N)=NC(N)=Nc1cccc(Cl)c1
Potency [1]: inactive | Potency [2]: inactive | Potency [3]: inactive | Potency [4]: inactive | Potency (Papain (Carica papaya)): inactive

CSC(N)=NCCC[C@H](N)C(=O)O
Potency [1]: inactive | Potency [2]: inactive | Potency [3]: inactive | Potency [4]: inactive | Potency (Papain (Carica papaya)): inactive

O=C1Nc2ccc(I)cc2/C1=C/c1cc(Br)c(O)c(Br)c1
Potency [1]: inactive | Potency [2]: inactive | Potency [3]: inactive | Potency [4]: inactive | Potency (Papain (Carica papaya)): inactive

CC1CNCCN1S(=O)(=O)c1cccc2cnccc12 (configuration not stated)
Potency [1]: inactive | Potency [2]: inactive | Potency [3]: inactive | Potency [4]: inactive | Potency (Papain (Carica papaya)): inactive

Nc1ncnc2c1nc(Sc1ccc(Cl)cc1)n2[C@H]1OC2COP(=O)(O)O[C@@H]2C1O (some centres not stated)
Potency [1]: inactive | Potency [2]: inactive | Potency [3]: inactive | Potency [4]: inactive | Potency (Papain (Carica papaya)): inactive

c1ccc(C(NCc2cccnc2)(c2ccccc2)c2ccccc2)cc1
Potency [1]: inactive | Potency [2]: inactive | Potency [3]: inactive | Potency [4]: inactive | Potency (Papain (Carica papaya)): inactive

C=CC[C@H](N)C(=O)O
Potency [1]: inactive | Potency [2]: inactive | Potency [3]: inactive | Potency [4]: inactive | Potency (Papain (Carica papaya)): inactive

O=C(OCCN1CCOCC1)C1(c2ccccc2)CCCCC1
Potency [1]: inactive | Potency [2]: inactive | Potency [3]: inactive | Potency [4]: inactive | Potency (Papain (Carica papaya)): inactive

Cc1cccc(C)c1OCC(N)C(C)C (configuration not stated)
Potency [1]: inactive | Potency [2]: inactive | Potency [3]: inactive | Potency [4]: inactive | Potency (Papain (Carica papaya)): inactive

N=C(N)SCCN
Potency [1]: inactive | Potency [2]: inactive | Potency [3]: inactive | Potency [4]: inactive | Potency (Papain (Carica papaya)): inactive

Cn1ccnc1
Potency [1]: inactive | Potency [2]: inactive | Potency [3]: inactive | Potency [4]: inactive | Potency (Papain (Carica papaya)): inactive

Cc1nc2c(OCc3ccccc3)cccn2c1CC#N
Potency [1]: inactive | Potency [2]: inactive | Potency [3]: inactive | Potency [4]: inactive | Potency (Papain (Carica papaya)): inactive

Clc1nccc2c1ccc1ccccc12
Potency [1]: inactive | Potency [2]: inactive | Potency [3]: inactive | Potency [4]: inactive | Potency (Papain (Carica papaya)): inactive

COc1cc([C@@H]2c3cc4c(cc3[C@H](O)C3COC(=O)[C@@H]32)OCO4)cc(OC)c1OC (some centres not stated)
Potency [1]: inactive | Potency [2]: inactive | Potency [3]: inactive | Potency [4]: inactive | Potency (Papain (Carica papaya)): inactive

Cc1nc2n(c(=O)c1CCN1CCC(c3noc4cc(F)ccc34)CC1)CCCC2O (configuration not stated)
Potency [1]: inactive | Potency [2]: inactive | Potency [3]: inactive | Potency [4]: inactive | Potency (Papain (Carica papaya)): inactive

OC[C@H]1NC[C@@H](O)[C@@H]1O
Potency [1]: inactive | Potency [2]: inactive | Potency [3]: inactive | Potency [4]: inactive | Potency (Papain (Carica papaya)): inactive

CCn1c(=O)[nH]c2cc(Cl)c(Cl)cc21
Potency [1]: inactive | Potency [2]: inactive | Potency [3]: inactive | Potency [4]: inactive | Potency (Papain (Carica papaya)): inactive

CC1C(=O)N(C)C(=O)c2nc[nH]c21 (configuration not stated)
Potency [1]: inactive | Potency [2]: inactive | Potency [3]: inactive | Potency (Papain (Carica papaya)): inactive

N=C(N)c1ccc(N)cc1
Potency [1]: inactive | Potency [2]: inactive | Potency [3]: inactive | Potency (Papain (Carica papaya)): inactive

OCC1NCC(O)C(O)C1O (configuration not stated)
Potency [1]: inactive | Potency [2]: inactive | Potency [3]: inactive | Potency [4]: inactive | Potency (Papain (Carica papaya)): inactive

CCCCCCCCCC(=O)NC(CN1CCOCC1)[C@H](O)c1ccccc1 (some centres not stated)
Potency [1]: inactive | Potency [2]: inactive | Potency [3]: inactive | Potency (Papain (Carica papaya)): inactive

CCCOC(=O)c1c(-c2ccccc2)nc(CC)c(C(=O)SCC)c1CCC
Potency [1]: inactive | Potency [2]: inactive | Potency [3]: inactive | Potency [4]: inactive | Potency (Papain (Carica papaya)): inactive
